{"source": "ChEMBL document CHEMBL3988442", "about": "“University of Dundee, Small-Polar-MMV Screening Library” (2021)", "note": "The campaign covered roughly 48,000 compounds. About 13,000 (27%) showed an effect of 50% or more. The list shows a part of the results.", "data": [{"test_system": "Wolbachia pipientis", "assay": "Anti-Wolbachia Cell-Based Screen", "type": "functional", "parameters": "scale not given: in the data most compounds retested in dose-response had high values", "details": "5 µM", "units": {"Percent Effect": "%"}, "values": [{"molecule": "COc1ccccc1NC(=O)NC(C)c1nc[nH]n1", "note": "(centres undefined)", "Percent Effect": -1.106}, {"molecule": "O=C(NCCNc1ccccn1)NCC1CCS(=O)(=O)C1", "note": "(centres undefined)", "Percent Effect": 7.118}, {"molecule": "Cc1ccc2c(n1)N(CC1CC1)CCN(C(=O)NC1CC1)C2.O=C(O)C(F)(F)F", "Percent Effect": -6.473}, {"molecule": "CC(C)CC(O)C1CCN(Cc2ccc(N(C)C)nc2)CC1", "note": "(centres undefined)", "Percent Effect": 7.143}, {"molecule": "Nc1nc2c(c(N3CCN(C(=O)c4cccs4)CC3)n1)CCCC2", "Percent Effect": 3.246}, {"molecule": "Cc1cc(-c2cccnc2)nc(C2CCCN2S(C)(=O)=O)n1", "note": "(centres undefined)", "Percent Effect": 97.49}, {"molecule": "CC(=O)N[C@@H]1CN(C(=O)CC2CCOCC2)C[C@H]1O", "Percent Effect": 144.5}, {"molecule": "CC(=O)Nc1cc(-c2cccc(F)c2F)n[nH]1", "Percent Effect": 88.91}, {"molecule": "Cl.c1cc(CNCc2ccnc(N3CCOCC3)c2)c2c(c1)OCO2", "Percent Effect": 16.56}, {"molecule": "CC(NCCn1cccn1)c1ccccc1Cl", "note": "(centres undefined)", "Percent Effect": 12.43}, {"molecule": "CN1CCOC(CNC(=O)CCCOc2ccccc2F)C1", "note": "(centres undefined)", "Percent Effect": -10.92}, {"molecule": "CCc1nc(CN2CCCC(NCCn3cncn3)C2)no1", "note": "(centres undefined)", "Percent Effect": 25.84}, {"molecule": "CCNc1nc(C)c(C(=O)N(C)Cc2noc(C)n2)s1", "Percent Effect": -18.27}, {"molecule": "O=C1N[C@H]2OCCC[C@H]2[C@H](c2ccccc2C(=O)O)N1", "Percent Effect": 55.53}, {"molecule": "CC(C)N1CCc2ncn(C(C)C)c2C1C(=O)N1CCN(C)CC1", "note": "(centres undefined)", "Percent Effect": -12.1}, {"molecule": "COc1ccc(-c2cc(C3CCNCC3)ccn2)cc1.Cl", "Percent Effect": 126.8}, {"molecule": "O=C1COc2ccc(S(=O)(=O)NCC3CCCO3)c3c2N1CCC3", "note": "(centres undefined)", "Percent Effect": -4.147}, {"molecule": "CCc1nc(C2CCCN2Cc2nc(CCOC)no2)no1", "note": "(centres undefined)", "Percent Effect": -0.7381}, {"molecule": "O=C(CC1CC1)NCc1cn2c(n1)CN(C(=O)C1CCOCC1)CC2", "Percent Effect": 7.38}, {"molecule": "CN(C)Cc1nnc(C2CCN(c3ncccn3)CC2)n1C1CC1", "Percent Effect": -3.805}, {"molecule": "COc1cccc(OC)c1C(=O)N1CC(=O)N(C2CCC2)CC(O)C1", "note": "(centres undefined)", "Percent Effect": 125.2}, {"molecule": "Cc1cc(NC(=O)NC(C)CO)ccc1OCC(F)(F)F", "note": "(centres undefined)", "Percent Effect": -7.879}, {"molecule": "CO[C@@H]1CC[C@H]2[C@H]1OCCN2S(=O)(=O)C1CC1", "Percent Effect": 111.8}, {"molecule": "CC(C)Nc1nc(-c2ccccc2)nc2c1CCN(C(=O)CC#N)CC2", "Percent Effect": 98.77}, {"molecule": "Cc1csc(CNc2cnn(C(C)C)c2)n1", "Percent Effect": 2.502}, {"molecule": "O=C(COc1ccc2c(c1)CCC2)N1CCCC(n2cccn2)C1", "note": "(centres undefined)", "Percent Effect": 22.49}, {"molecule": "CC(C(=O)NC1CC1)S(=O)(=O)Cc1nc(Cc2ccccc2)no1", "note": "(centres undefined)", "Percent Effect": -3.587}, {"molecule": "Cc1cnc(N2CCn3c(CN4CCOCC4)nnc3C2)nc1.O=C(O)C(F)(F)F", "Percent Effect": -6.202}, {"molecule": "CCc1ncc2c(n1)CN(CC(=O)NC1CCCCNC1=O)CC2", "note": "(centres undefined)", "Percent Effect": -10.76}, {"molecule": "O=C(O)C(F)(F)F.O=C1N(CC2CC2)CCC12CCN(Cc1ccoc1)CC2", "Percent Effect": 112.5}, {"molecule": "CCS(=O)(=O)N1CCCC2(CCCN2C(=O)c2cscn2)C1", "note": "(centres undefined)", "Percent Effect": -8.968}, {"molecule": "Cc1cnn(CC2CCCN2Cc2nnc(C3CC3)n2C)c1", "note": "(centres undefined)", "Percent Effect": 103.3}, {"molecule": "CCC1=N[C@@]2(CC[C@@H]3CN(C(=O)Nc4ccc(F)cc4)C[C@@H]32)C(=O)N1", "Percent Effect": -8.843}, {"molecule": "O=C(c1cccc2cccnc12)N1CCCN(c2cccnn2)CC1", "Percent Effect": 11.56}, {"molecule": "CN(C)C(=O)C1CCN(Cn2nc(-c3ccc(F)cc3)oc2=O)CC1", "Percent Effect": 103.8}, {"molecule": "COC1CCN(C(=O)c2cc(-c3ccc(Cl)cc3)on2)CC1", "Percent Effect": 1.194}, {"molecule": "Cc1cccc2c1nc(CCO)n2-c1ccc(C(=O)N2CCOCC2)o1", "Percent Effect": -4.594}, {"molecule": "O=C(O)C(F)(F)F.O=C(O)C(F)(F)F.O=C(c1ccsc1)N1CCC2(CC1)COCCN(Cc1ccncc1)C2", "Percent Effect": 15.81}, {"molecule": "NC(=O)CN1CCCN(C(=O)c2ccn(-c3ccc(F)cc3)n2)CC1", "Percent Effect": 9.69}, {"molecule": "CC(C)n1c(=O)c2sccc2n(CC(=O)Nc2cccc(Cl)c2)c1=O", "Percent Effect": 121.3}, {"molecule": "O=C(O)C(F)(F)F.O=C(O)C(F)(F)F.O=C([C@H]1CN(Cc2nccs2)C[C@H]2OCC[C@@H]12)N1CCCCO1", "Percent Effect": -13.3}, {"molecule": "CCN(CC(C)C#N)C(=O)c1cccc(COc2ccc(C)nc2)c1", "note": "(centres undefined)", "Percent Effect": 11.78}, {"molecule": "CCN1CCCC1CN(Cc1cc[nH]n1)CC1CCN(CCOC)CC1", "note": "(centres undefined)", "Percent Effect": -0.05242}, {"molecule": "COc1ncc(NCc2csc(-c3ccco3)n2)cc1C(N)=O", "Percent Effect": -5.121}, {"molecule": "Cc1nnc2n1CCN(C(=O)c1cn(-c3ccccc3)nn1)C2", "Percent Effect": 102.5}, {"molecule": "O=C(NCCCn1ccnn1)C1CCCN(C2CCCC2)C1", "note": "(centres undefined)", "Percent Effect": 9.707}, {"molecule": "CC(Cn1cccn1)NCc1nc(-c2ccc3c(c2)OCO3)no1", "note": "(centres undefined)", "Percent Effect": -6.149}, {"molecule": "O=C(Cn1cnc(-c2ccccc2)cc1=O)Nc1ccncc1", "Percent Effect": 13.41}, {"molecule": "CCc1ccc(NC(=O)N2C[C@H]3C[C@H](C(=O)N4CCCC4)[C@@H](C2)O3)cc1", "Percent Effect": 103.5}, {"molecule": "Cc1nc(Cn2cncc(Br)c2=O)no1", "Percent Effect": 4.078}, {"molecule": "CCOCC1CN(Cc2ccoc2)Cc2cn(CC3CC3)nc21", "note": "(centres undefined)", "Percent Effect": 25.6}, {"molecule": "O=C(c1ccc2nccn2c1)N(CCO)Cc1ccccc1F", "Percent Effect": -19.18}, {"molecule": "Cc1noc(C)c1CNCC1COCc2c(-c3ccoc3)nnn2C1.O=C(O)C(F)(F)F", "note": "(centres undefined)", "Percent Effect": -8.022}, {"molecule": "Cc1cccc(-c2nnc(C(C)NCCn3cc(C)cn3)o2)c1", "note": "(centres undefined)", "Percent Effect": -10.86}]}]}
